Experimental data taken from PubChem BioAssay AID618 (Sanford-Burnham Center for Chemical Genomics, 2007).
Out of some 87,000 compounds screened, about 540 (0.62%) were called active. No rule for the calls is given here. The full list was thinned out, with actives kept by preference. Results with a measured potency or affinity are listed apart.

experiment: inhibitors of MT1-MMP promoter transcription, cell-based, luciferase reporter, luminescence (AID 618); conditions: MT1-MMP promoter luciferase reporter cells;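 also: actives suppress MT1-MMP promoter-driven transcription so potencies describe inhibitors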

Compound	outcome
CN(C)c1ccc(/C=c2\sc3n(c2=O)CCCN=3)cc1	active
CCCn1c(C)cc(-c2csc(N)n2)c1C	inactive
Clc1ccccc1CSc1nnc(Cn2cnc3ccccc32)n1-c1ccccc1	inactive
COc1ccc(CCn2c(C)cc3c(c2=O)C(c2ccc4c(c2)OCO4)C(C#N)=C(N)O3)cc1OC (centres undefined)	inactive
Cn1c(=O)c2c(nc(NCCc3ccccc3)n2Cc2ccc(F)cc2)n(C)c1=O	inactive
CCC(C(=O)c1ccc(O)cc1)c1ccccc1 (centres undefined)	inactive
CCOC(=O)Cn1cc(C(=O)OC)c2ccccc21	inactive
O=c1cc(O)c(-c2ccccc2Cl)c(Cl)[nH]1	inactive
COc1ccc(OC)c(CNn2c(-c3cccc(C)c3)nc3ccccc3c2=O)c1	inactive
Cc1nnc(NC(=O)C2COc3ccccc3O2)s1 (centres undefined)	inactive
CN(C)C(=O)CCc1nc(-c2ccc(C(C)(C)C)cc2)no1	inactive
COc1ccc(N2CCN(C(=O)c3ccc(CS(=O)(=O)c4ccc(OC)cc4)o3)CC2)cc1	inactive
Cc1ccc(C(=O)/C=C/Nc2ccccc2C(N)=O)cc1	inactive
COc1ccccc1N1CCN(C(=O)CSc2nnc(NC(=O)c3ccco3)s2)CC1	inactive
COc1ccc(C(=O)c2ccccc2)c(O)c1	inactive
Cc1cc(C(=O)CSc2nnnn2-c2ccccc2)c(C)n1CC1CCCO1 (centres undefined)	inactive
O=C(c1ccc(S(=O)(=O)Nc2ccccc2)cc1)N1CCOCC1	inactive
O=c1[nH]nc(Cc2ccc(Cl)cc2)c2ccccc12	inactive
CCN(Cc1ccccc1)S(=O)(=O)c1nc2nc(C)c(C)c(C)n2n1	inactive
COc1cccc2cc(C(C)=O)c(=O)oc12	inactive
CCn1c(SCC(=O)c2cc(C)n(CC3CCCO3)c2C)nc2ccccc21 (centres undefined)	inactive
CCOCCOC(=O)CCSc1n[nH]c(=O)[nH]c1=O	inactive
COCCn1c(=S)[nH]c2cc(C(=O)NCC3CCCO3)ccc2c1=O (centres undefined)	inactive
COc1ccc(-c2nc(-c3ccc(Br)cc3)no2)c(OC)c1	inactive
CS(=O)(=O)N(CC(=O)NCCSC1CCCCC1)c1ccc2c(c1)OCO2	inactive

Compound	outcome
Cc1nc2ncnn2c(C)c1CCC(=O)Oc1ccccc1	inactive
Cc1ccc(S(=O)(=O)N2CC3(C)CN(S(=O)(=O)c4ccc(C)cc4)CC(C)(C2)C3)cc1	inactive
CCC/C(O)=C1\C(=O)CC(C)(C)CC1=Nc1ccccc1OC	inactive
O=C(Oc1ccnc2cc(Cl)ccc12)N1CCOCC1	inactive
O=C(COc1cccc(C(F)(F)F)c1)NCCCN1CCCC1=O	inactive
Cc1ccc2c(c1)-c1ccccc1S(=O)(=O)N2	inactive
c1ccc2sc(N3CCOCC3)nc2c1	inactive
CC(/C=C/c1ccc(O)cc1)=N/O	inactive
COc1ccc(-c2nc(-c3ccccc3)c(-c3cc([N+](=O)[O-])ccc3C)[nH]2)cc1O	inactive
Nc1cc(N)cc(-c2nc3ccccc3o2)c1	inactive
CCOc1ccc(-c2cc(CCCC(=O)NCCc3ccccc3)no2)cc1	inactive
O=S(=O)(N1CCOCC1)n1nnc2ccccc21	inactive
CCOc1ccc(N(CC(=O)Nc2ccccc2C)S(=O)(=O)c2c(C)noc2C)cc1	active
Cc1nc2nc(-c3ccccc3)cn2nc1C	inactive
COc1ccc(C(=O)Nc2ccccc2C(=O)NCCN2CCOCC2)cc1	inactive
S=C(Nc1ccccc1)c1ccccn1	inactive
COc1ccc(NC(=O)C(CC(C)C)NC(=O)c2ccccc2C)cn1 (centres undefined)	inactive
CCN1CCN(C(=O)c2cc3cc4ccc(OC)cc4nc3s2)CC1	inactive
Cc1ccc(-c2nc(=S)c3c(n2CC2CCCO2)CC(C)(C)OC3)cc1 (centres undefined)	inactive
O=C(N/N=C/c1ccc([N+](=O)[O-])s1)c1cccc(Br)c1	inactive
COC(=O)/C=c1/sc2nc3ccccc3n2c1=O	inactive
COc1ccc(-c2nnc(SCC(=O)N3c4ccccc4Sc4ccccc43)o2)cc1	inactive
COc1ccc(-c2cc3nc(C)cc(NCCO)n3n2)cc1	inactive
COc1ccc(C(=O)Nn2c(SCC(=O)NC3CCCC3)nc3ccccc3c2=O)cc1	inactive
Cc1nc2ccccc2n1-c1nc(-c2ccco2)cc(C(F)(F)F)n1	active

Compound	outcome
CNC(=O)CCc1nc(-c2ccc(C(C)(C)C)cc2)no1	inactive
Cc1sc2nc(SCC(=O)NCc3cccs3)[nH]c(=O)c2c1C	inactive
CC(C)(C)c1ccc(OCC(=O)Nc2ccc(-c3nc4cccnc4o3)cc2)cc1	inactive
COc1ccc(Br)c(C(=O)Nn2c(C)nc3ccccc3c2=O)c1	inactive
CCOC(=O)c1cc(C)n(CCc2ccccc2)c1C	inactive
CCCC(=O)Nc1c(-c2cccs2)c(=O)c2ccccc2n1CC	inactive
CC(=O)c1ccc(-c2nc3ccccc3n2C)o1	inactive
COC(=O)c1[nH]c2cc(C)ccc2c1NC(=O)CN1CCCc2ccccc21	inactive
COc1ccc(OC)c(S(=O)(=O)n2nc(-c3ccccc3)cc2N)c1	inactive
CCOc1ccc(OCc2ccc(C(=O)N3CCCC3)o2)cc1	inactive
O=S(=O)(NCCSc1nc2ccccc2o1)c1ccccc1	inactive
COCCn1c(C)cc(C2=NNC(=Nc3ccc(Cl)cc3Cl)SC2)c1C	inactive
CCOC(=O)C1CCCN(c2ncnc3c2[nH]c2cccc(OC)c23)C1 (centres undefined)	inactive
CCOC(=O)c1c(C)sc2c1N(C(=O)CN(CC)CC)c1cc(Cl)ccc1S2	inactive
CCOCCOC(=O)c1[nH]c2c(c1C)C(=O)CC(c1ccc(N(C)C)cc1)C2 (centres undefined)	inactive
c1ccc(-c2noc(-c3ccncc3)n2)nc1	inactive
CCOC(=O)c1c(C)sc2c1N(C(C)=O)c1cc(Cl)ccc1S2	inactive
O=c1/c(=C\c2cccn2-c2ccccc2)sc2nc3ccccc3n12	inactive
CCOc1ccc(-c2nnc(NC3=NCCCCC3)o2)cc1	inactive
Cc1ccc2cc(CCNC(=O)C(C)C)c(=O)[nH]c2c1	inactive
O=C(Oc1ccc(-c2ccccc2)cc1)N1CCOCC1	inactive
Cc1ccc(NC(=O)NC(=O)N(c2ccccc2)S(C)(=O)=O)cc1	inactive
CCn1c(-c2ccco2)nc2ccccc21	inactive
CCOC(=O)c1nn(-c2ccc3c(c2)OCO3)cc1O	inactive
